From PubChem
NALP1 inh: NALP1 inflammasome inhibitors in reconstituted yeast, colorimetric, S. cerevisiae, triplicate retest. inhibition, % at 10 µM. S. cerevisiae NALP1/ASC/caspase-1 growth, X-gal OD620, 72 h. 280,000 tested, 0.61% active. AID 2071, 2009; in the data active = inhibition mostly above about 24%, no sharp cut-off; inactive = mostly below about 32%
SUMO Mot1 rescue: yeast Mot1-301 growth rescue at high temperature, primary screen, SUMOylation pathway inhibitor project, S. cerevisiae, ATP luminescence, 38.5C | 320,000 tested, 1% active | S. cerevisiae Mot1-301 growth rescue; percent above DMSO median, 100 means doubled | growth rescue, % at 18.8 µM;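 active = every valid replicate shows activation above 250% relative to neutral control wells; inactive = the rest, any valid replicate at or below 250%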;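 also: OY570 slx delta 5 strain wells were the positive control but not used for scaling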
A1 inh: caspase 3/7 activation in MEF A1-2A-BIM cells, primary screen, A1 inhibitor project, cell-based, luminescence, HTS. Caspase-Glo 3/7 luminescence, 3 h; percent of clofoctol response, vehicle zero. caspase activation, % (concentration not given with the values). 330,000 tested, 0.066% active. AID 2462, 2010;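 active = over half of replicate activation scores above 10%, or exactly half above 10 with the replicate mean above 10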
CHT inh: inhibitors of human choline transporter CHT. CHT-expressing cells, membrane potential dye, choline response; hits give low values. High affinity choline transporter 1 (Homo sapiens), Q9GZV3. B-score at 10 µM. 310,000 tested, 0.86% active;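 active = B-score over 3 SD under the library average, and starting fluorescence ratio not unusually high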;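 also: choline stimulus applied at its EC90 after an EC20 pre-addition; B-score computed on integrated fluorescence ratio after choline addition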
Target sequence (Q9GZV3 whole entry, looked up): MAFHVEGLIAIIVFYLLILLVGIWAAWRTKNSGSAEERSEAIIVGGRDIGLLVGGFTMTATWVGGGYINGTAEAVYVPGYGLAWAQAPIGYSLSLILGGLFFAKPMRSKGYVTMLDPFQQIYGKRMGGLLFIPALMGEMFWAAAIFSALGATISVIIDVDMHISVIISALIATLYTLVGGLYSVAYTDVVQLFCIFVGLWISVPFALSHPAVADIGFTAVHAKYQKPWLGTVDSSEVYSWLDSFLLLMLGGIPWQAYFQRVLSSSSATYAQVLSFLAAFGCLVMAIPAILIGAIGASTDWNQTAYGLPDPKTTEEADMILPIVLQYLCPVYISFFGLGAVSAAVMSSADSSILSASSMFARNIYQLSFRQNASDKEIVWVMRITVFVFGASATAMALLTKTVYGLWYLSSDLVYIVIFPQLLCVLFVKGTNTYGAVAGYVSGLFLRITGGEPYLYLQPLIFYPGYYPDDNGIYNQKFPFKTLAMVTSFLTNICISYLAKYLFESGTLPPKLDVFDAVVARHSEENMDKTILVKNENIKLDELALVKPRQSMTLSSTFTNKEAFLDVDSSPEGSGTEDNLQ
NLRP3 yeast inh: NALP3 inflammasome inhibitors in reconstituted yeast, primary screen, luminescence, uHTS; Yeast reconstituted NLRP3/ASC/caspase-1, beta-gal luminescence, 24 h; inhibition, % at 10 µM; 330,000 tested, 0.39% active; AID 2825, 2010;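 active = inhibition of 50% or more; inactive = inhibition below 50%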;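 also: plate controls were induced DMSO wells for no effect and uninduced yeast grown without galactose for full effect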
CHT allo act: CHT positive allosteric modulators, primary screen, cell-based, membrane potential dye, choline EC20 | 310,000 tested, 0.49% active | High affinity choline transporter 1 (Homo sapiens), Q9GZV3 | B-score at 10 µM | CHT-expressing cells; hits give high values; LV-AA mutant CHT in HEK293 cells;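 active = initial fluorescence not abnormally high and integrated response B-score, plate-corrected, over 3 SD above library mean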
CHT inh conf: CHT inhibitors, confirmation, cell-based, membrane potential dye, duplicate; CHT-expressing cells, choline membrane potential dye; LV-to-AA substituted CHT, HEK293 cells; CHT activity remaining % of control (hits give low values), % at 10 µM; shares compounds with CHT inh; 2,400 tested, 70% active;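 active = choline transporter activity left, mean of duplicates at 10 µM, below buffer-only control mean minus 3 SD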;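 also: depolarization triggered by choline at its EC90 following an EC20 pre-addition; 0% = hemicholinium-3 full block and 100% = buffer-only control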
HEK293 MPD ctr: membrane potential effects in parental HEK293, counter-screen for CHT inhibitor project, cell-based, membrane potential dye. shares compounds with CHT inh. choline response; active = decrease or increase beyond buffer ±3SD. membrane potential ratio readout (active if shifted either direction beyond buffer ±3SD; no single direction) at 10 µM. 2,400 tested, 4% active;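 also: parental cells lack the transporter so any hit is non-specific; ratio is peak minus trough fluorescence over baseline after EC90 choline challenge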
An asterisk follows results filed as active; i = inactive; nt = no result given. The list is not random: actives were taken first. Their share in the collection is about 3%.

SMILES	NALP1 inh	SUMO Mot1 rescue	A1 inh	CHT inh	NLRP3 yeast inh	CHT allo act	CHT inh conf	HEK293 MPD ctr
COc1ccc(C(=O)NCCCSC)cc1OC1CCN(C(C)C)CC1	-2.9	5.7	0.4	-9.06*	-1.1	i	18.0%*	i
CC(C)c1ccc(CNCc2ccccc2)cc1	8.7	11.3	-0.8	-5.13*	8.4	i	41.7%*	-15.2*
Cn1c(=O)c(C#N)c(-c2ccc(F)cc2)c2cc(C(=O)c3cc(Cl)cc(Cl)c3O)cnc21	nt	nt	-0.4	-8.2*	22.5	i	52.8%*	i
CC(C)(C)c1ccc(C(=O)NNC(=O)CNC(=O)c2cccs2)cc1	nt	-3.5	-0.4	nt	14.7	nt	nt	nt
Cc1noc(C(=O)N2CCN(c3ccccc3)CC2)c1Cl	14.6	2.1	0.7	i	7.8	i	nt	nt
COc1cc(CCC(=O)NCc2ccc3c(c2)OCO3)cc(OC)c1OC	-4.6	114.8	0.6	i	-0.1	i	nt	nt
Cc1cnc(=O)[nH]c1SCc1cccc([N+](=O)[O-])c1	31.5	-24.5	0.7	i	-5.8	i	nt	nt
CC(C)(CNc1ccc(C(F)(F)F)cc1[N+](=O)[O-])N1CCOCC1	4.1	-15.9	-0.1	i	10.5	i	nt	nt
CCN(CC)S(=O)(=O)c1cc(C(=O)N2CCc3ccccc32)ccc1Cl	-33.6	-0.9	0.3	-5.84*	24.7	i	66.7%*	i
CCc1ccccc1NC(=O)NCc1cccnc1	9.0	0.8	-0.5	i	10.0	i	nt	nt
CCN(CC)CCCn1c2c(c(SCC(=O)Nc3ccc(OC(F)(F)F)cc3)nc1=O)CCC2	nt	-0.7	-0.8	-12.2*	18.0	i	38.4%*	i
CC(C)c1ccc(N(CC(=O)NC2CCCC2)C(=O)CCC(=O)Nc2nccs2)cc1	5.0	10.3	0.3	i	-2.9	i	nt	nt
O=C(c1ccc(Cl)c(S(=O)(=O)N2CCCC2)c1)N1CCN(c2ccccc2)CC1	1.9	14.9	0.5	-6.02*	-0.9	i	42.3%*	i
COc1ccc(C(=O)CC(=O)C(=O)Nc2ccc([N+](=O)[O-])cc2C)cc1	5.0	-4.7	2.3	i	11.2	i	nt	nt
CC(C)[C@H](NC(=O)[C@@H]1Cc2ccccc2CN1C(=O)OC(C)(C)C)C(=O)NCc1ccco1	11.9	-14.8	0.1	i	-2.8	i	nt	nt
CCc1c(O)nc(SCC(=O)Nc2ccccc2)n(-c2ccccc2)c1=O	6.6	18.9	1.0	i	10.0	i	nt	nt
CCCn1c(SCC(=O)N(C)CC(=O)Nc2ccc(C)cc2)n[nH]c1=O	nt	1.9	-0.3	nt	3.6	nt	nt	nt
Cc1ccc(C(=O)N2CCN(c3ccccc3)CC2)cc1S(=O)(=O)N1CCCC1	22.0	-2.1	-1.0	-9.52*	-5.5	i	55.4%*	i
O=C(CCC1CCCC1)NCCS(=O)(=O)N1CCN(c2ccc(F)cc2)CC1	nt	6.9	-0.1	-5.16*	15.4	i	i	i
CCCN1CCC(Oc2cccc(C(=O)NCCc3ccccc3)c2)CC1	8.1	13.5	1.0	-11.3*	4.5	i	6.5%*	i
COc1ccc(CNC(=O)COC(=O)CC2CCCC2)cc1	24.9	136.0	-1.0	-5.38*	6.0	i	i	i
Cn1c(SCc2ccc(C#N)cc2Cl)nc2ccccc21	13.6	-18.4	-4.5	-11.5*	31.6	i	3.8%*	i
COc1ccc(C(CNC(=O)c2cc(F)c(F)c(F)c2F)N2CCOCC2)cc1 (configuration not stated)	7.6	438.7	-0.6	i	4.7	i	nt	nt
Cc1nc(Oc2ccccc2)c2ccccc2n1	36.3	4.3	-0.6	-6.97*	12.6	i	i	i
COc1ccc(C(=O)Nc2ccc(S(=O)(=O)Nc3cnc4ccccc4n3)cc2)cc1	14.1	3.4	0.4	i	15.9	i	nt	nt
SMILES	NALP1 inh	SUMO Mot1 rescue	A1 inh	CHT inh	NLRP3 yeast inh	CHT allo act	CHT inh conf	HEK293 MPD ctr
CCN(CC)c1ncnc2c1[nH]c1ccccc12	8.8	2.5	0.3	-6.65*	21.6	i	52.1%*	i
Cc1cccc(-n2cc(CN3CCN(Cc4nccn4C)CC3)c(-c3cccc(F)c3)n2)c1	2.9	-3.9	0.4	-9.71*	11.8	i	20.2%*	i
CCN1CCCC1CNC(=O)c1ccc2c(c1)N(Cc1ccccc1F)C(=O)c1ccccc1S2(=O)=O (configuration not stated)	2.3	nt	nt	-5.31*	14.8	i	54.5%*	i
COC(=O)c1ccc(COC(=O)CNC(=O)c2ccc(OC)cc2)cc1	nt	5.7	1.8	nt	21.7	nt	nt	nt
CCN(CC)S(=O)(=O)c1cccc(NC(=O)CNc2cccc(S(=O)(=O)N3CCOCC3)c2)c1	nt	10.9	-0.4	i	15.1	i	nt	nt
CCOC(=O)N1CCN(C(=O)C(c2ccccc2)c2ccccc2)CC1	6.7	-17.7	-0.5	-6.46*	18.0	i	i	-10.6*
c1ccc(C[C@H]2CN=C(Nc3ccccc3)N2CCC2CCCC2)cc1	nt	-15.8	2.2	-6.76*	32.9	i	56.1%*	i
O=C(NC1CCCCC1)C(c1ccc2ncccc2c1)N(Cc1ccccc1)C(=O)c1ccc2c(c1)OCCO2 (configuration not stated)	34.2	4.5	-0.6	-6.68*	-4.5	i	46.9%*	i
Cc1ccc(C(=O)Nc2cccc(C(F)(F)F)c2)cc1NC(=O)c1csc(-c2ccncc2)n1	8.5	1.5	0.8	-7.99*	16.4	i	24.8%*	i
NNc1nc(-c2ccccc2)cc(-c2ccc(Br)cc2)n1	-1.9	-14.7	-0.1	i	16.5	i	nt	nt
O=C(Nc1ccc(S(=O)(=O)Nc2cnc3ccccc3n2)cc1)c1ccc(Cl)cc1Cl	nt	4.9	-0.2	-12.6*	20.8	i	-9.5%*	i
Cc1noc(NC(=O)c2c(-c3c(Cl)cccc3Cl)noc2C)c1[N+](=O)[O-]	-2.2	-8.2	-0.2	-6.09*	8.0	i	47.8%*	i
